High-throughput results (PubChem BioAssay)
Rows were chosen to be rich in hits. Some 19% of all compounds tested hit in one or more screens of this group.
HT1080-NT tox – qHTS for induction of synthetic lethality in tumor cells producing 2HG: qHTS for the HT-1080-NT fibrosarcoma cell line | hit rate 1.6% among 360,000 | HT-1080-NT fibrosarcoma viability, CellTiter-Glo ATP luminescence, 48 h | Potency, µM (doses to about 46.1 µM), for inactives: at the top dose activity, negative = less viability, actives largely listed as cytotoxic;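 further: NT is the 2HG producing partner of a matched IDH1 knockdown line; potency means the concentration at half of the fitted maximal effect; 0% = DMSO-treated cells and -100% = media-only wells without cells; nearly all actives have a fitted effect of over 55% in size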
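Toxicity toward the 2HG-producing NT line was scored as %Activity, normalised to DMSO and no-cell wells, from CellTiter-Glo luminescence after 48 hours' treatment.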
TDP1 cell noCPT – qHTS for Inhibitors of human tyrosyl-DNA phosphodiesterase 1 (TDP1): qHTS in cells in absence of CPT; hit rate 15% among 420,000; DT40 Tdp1-/- hTDP1 cells, no CPT, ATP luminescence, 48 h; Potency, µM (highest dose often 46.2 µM), without a hit: at the top dose activity change, negative = growth inhibition, usual class: inhibitors; AID 686978, 2013; further: potency means the concentration at half of the fitted maximal effect; nearly all actives have a fitted effect of over 55% in size
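Growth kinetics read by CellTiter-Glo luminescence after ≥48 hr at 37 °C. Cells: DT40 Tdp1-/- stably carrying human TDP1, 400 per well, compound exposure in the absence of CPT (DMSO vehicle).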
IL1B secr inh – qHTS for Inhibitors of Inflammasome Signaling: IL-1-beta AlphaLISA Primary Screen; hit rate 4.7% among 360,000; THP-1 LPS/ATP IL-1B secretion, AlphaLISA, 16 h; stronger effect = lower value; activity change, % at 57.5 µM; in the data active means activity change below about -50%; inconclusive means mostly about -30% to -49%
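Secreted IL-1B measured by AlphaLISA bead assay after 16 h compound exposure of THP-1 cells; compounds (final up to 57.5 uM) added 1 h before LPS (250 ng/mL) and ATP (1.25 mM) stimulation; lower signal means less secretion.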
HT1080 IDH1KD tx – qHTS for induction of synthetic lethality in tumor cells producing 2HG: qHTS for the HT-1080-IDH1KD cell line; Potency, µM (top dose mostly 46.1 µM), for the others: top-dose activity, negative = toxicity, most hits filed as cytotoxic; HT-1080 IDH1 knockdown viability, ATP luminescence, 48 h; hit rate 2% among 360,000; AID 686971, 2013;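 further: potency means the concentration at half of the fitted maximal effect; 0% = DMSO wells and -100% = cell-free medium wells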
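HT-1080-IDH1KD cells (IDH1 knocked down), 750/well in RPMI with 5% FBS, treated with compound 48 h at 37 degrees C. Viability by CellTiter-Glo luminescence, normalised to DMSO and no-cell wells; concentration-response curves classed.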
ELG1 DNA repair – qHTS screen for small molecules that inhibit ELG1-dependent DNA repair in human embryonic kidney (HEK293T) cells expressing luciferase-tagged ELG1. HEK293T ELG1-luciferase reporter, luminescence, 16 h; DNA damage induced by 5-fluorouridine. AID 504467, 2011. Potency, µM (highest dose often 46.1 µM), for the others: at the top dose activity change, negative = inhibition, most hits filed as inhibitors. hit rate 2.3% among 330,000; further: potency means the concentration at half of the fitted maximal effect; nearly all actives have a fitted effect of over 55% in size
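Step one: seed 2,000 cells per well. Step two: pin-transfer compound or DMSO alongside 5-fluorouridine. Step three: incubate 16 hr, 37 °C, 5% CO2. Step four: add ONE-Glo, wait 30 min, read luminescence.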
TDP1 cell CPT – qHTS for Inhibitors of human tyrosyl-DNA phosphodiesterase 1 (TDP1): qHTS in cells in presence of CPT; chicken DT40 Tdp1-/-;hTDP1 cells + 20 nM CPT, ATP luminescence, 48 h; Potency, µM (doses to about 46.2 µM), for the others: at the top dose activity change, negative = growth inhibition, actives largely listed as inhibitors; hit rate 12% among 420,000; further: potency means the concentration at half of the fitted maximal effect; nearly all actives have a fitted effect of over 55% in size
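Chicken DT40 Tdp1-/- cells stably complemented with human TDP1 were seeded at 400 cells/well in medium containing 20 nM camptothecin, exposed to pin-transferred compounds, and grown at 37 °C for at least 48 hr. Viability was read as ATP luminescence.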
Active calls of the source: *; u = inconclusive; x = not tested or not shown. Unless noted, the call rests on the fitted dose curve; in most records, active means well fitted curve in the direction sought with a large enough effect; inconclusive means small, poorly fitted or top-dose-only effect, or another doubt; inactive means no such curve, though single readings can be large; an effect the other way counts as inactive or inconclusive. Unless noted, on the % scale 0 is the no-effect control and ±100 the full control effect.

SMILES	HT1080-NT tox	TDP1 cell noCPT	IL1B secr inh	HT1080 IDH1KD tx	ELG1 DNA repair	TDP1 cell CPT
Cc1cc(C(=O)C(C(c2ccccc2)N2CCOCC2)N2CCOCC2)ccc1Cl (stereo unspecified)	24%	u	-12	-1%	x	-20%
COc1ccc(OCC(=O)N/N=C/c2cccc3cccnc23)cc1	u	u	128	u	x	u
CN(CC(=O)Nc1cccc(F)c1)C(=O)c1cccc(S(=O)(=O)N2CCN(c3ccccc3)CC2)c1	-6%	u	u	-6%	u	u
Cn1nnc(NC(=S)NC(=O)c2cc(Cl)ccc2Cl)n1	-5%	12%	-5	0%	17%	-7%
CC(=O)Nc1ccc(S(=O)(=O)Oc2ccccc2N2C(=O)C3C4CCC(C4)C3C2=O)cc1 (stereo unspecified)	-3%	-10%	0	-11%	u	8%
CCc1nc2ccc(C(=O)NCCOc3ccc(OC)cc3)cn2c1N(C)C(=O)Cc1ccccc1	21%	u	1	8%	x	u
CCCNC(=O)CN1C(=O)c2c(c3ccccc3n2C)C1c1ccc(OC)cc1 (stereo unspecified)	x	13µM*	x	x	x	u
c1ccc2c(c1)nc(N1CCCCCC1)c1ccccc12	0%	u	48	-15%	3%	u
COc1ccc(C)cc1NC(=O)NCCn1nnc2cc(S(=O)(=O)N(C)C)ccc21	x	-27%	x	x	x	u
c1ccc(Cn2nnc3c(N4CCCCCC4)ncnc32)cc1	-22%	16µM*	-12	-25%	u	u
CCN(CC)S(=O)(=O)c1ccc2c(c1)N(CC(=O)N1CCN(c3ccc(OC)cc3)CC1)C(=O)CO2	x	u	x	x	x	21µM*
CCCCNC(=O)C1(C)CCCCN1C(=O)c1ccc2c(c1)C(C)(C)CCC2(C)C (stereo unspecified)	u	2.1µM*	-5	u	x	3.7µM*
Cc1ccc(NC(=O)Cn2c(=O)n(Cc3ccccc3)c(=O)c3c(C)c(C(=O)N(C)C)sc32)c(C)c1	x	-16%	x	x	x	u
CCOC(=O)c1ccc(Nc2ccc(-c3ccc(OC)c(OC)c3)nn2)cc1	-27%	4.6µM*	15	u	0%	u
C(=C\c1nc(N2CCCC2)c2ccccc2n1)/c1ccccc1	26µM*	u	-98*	u	-6%	u
NC(=NCc1ccc2c(c1)OCO2)NC(=O)c1ccccc1	-12%	u	2	1%	-5%	-27%
COc1ccccc1/C=c1\sc2nc(-c3ccccc3OC)nn2c1=O	-1%	16µM*	7	-2%	-3%	u
CCS(=O)(=O)c1nc(S(=O)(=O)c2ccc(C)cc2)c(N2CCN(CCO)CC2)s1	15%	16%	-4	0%	6%	4%
Cc1ccc(-n2ncc3c(=O)n(CC(=O)NCc4ccco4)cnc32)cc1C	u	6.5µM*	21	u	-3%	10µM*
Cc1ccc(S(=O)(=O)N2CCOCC2)cc1NC(=O)CSc1nnc(COc2ccccc2F)n1N	7%	-22%	-1	18%	x	-20%
COc1ccccc1N1CCN(C(=O)CSc2nc3ccccc3nc2Cc2ccc(C)cc2)CC1	x	u	x	x	x	16µM*
CCOC(=O)CSc1ccc(-c2nc3cc(C)c(C)cc3[nH]2)cn1	-4%	u	-12	-13%	u	u
COc1cc2c(NC3CCN(C)CC3)nc(N3CCCN(C)CC3)nc2cc1OCCCN(C)C	3%	u	x	9%	x	u
Cc1c(C(=O)Nc2ccc(F)c(Cl)c2)oc2ccc(S(=O)(=O)N(C)C3CCCCC3)cc12	x	15µM*	x	x	x	23µM*
O=c1c2ccccc2nc(/C=C/c2cccnc2)n1CCc1ccccc1	u	13µM*	-71*	u	u	15µM*
SMILES	HT1080-NT tox	TDP1 cell noCPT	IL1B secr inh	HT1080 IDH1KD tx	ELG1 DNA repair	TDP1 cell CPT
O=C(Nc1cccc(C(F)(F)F)c1)c1ccc(F)c(S(=O)(=O)N2CCc3ccccc3C2)c1	x	13µM*	x	x	x	15µM*
CCc1noc(C)c1C(=O)Nc1sc(C(=O)N(C)C)c(C)c1C#N	-3%	0%	-8	0%	x	-10%
COC(=O)[C@@H](NC(=O)NC1CCCCC1C)C(C)C (stereo partly specified)	0%	-6%	5	-12%	u	7%
COc1cc2c(NC3CCN(C)CC3)nc(N3CCCN(C)CC3)nc2cc1OCCCCCCN(C)C	x	u	x	x	x	16µM*
CC(C)(C)c1ccc(OCCCC(=O)Nc2nnc(C3CC3)s2)cc1	-1%	10µM*	22	-8%	x	u
Cc1ccc(NC(=O)CCC(=O)N2Cc3ccccc3Oc3ncccc32)cc1Cl	x	u	x	x	x	23µM*
O=C(Nc1ccc(S(=O)(=O)N2CCCCC2c2cccnc2)cc1)c1c(F)cccc1F (stereo unspecified)	13%	u	-10	2%	u	u
O=C(Nc1nnc(-c2ccco2)o1)c1ccc(N2C(=O)CCC2=O)cc1	u	-3%	3	u	17%	3%
Cc1cc(C)n2c(NC3CCCC3)c(-c3ccc(F)cc3)nc2n1	12%	18µM*	20	3%	x	u
CC(C)C[C@H]1CN(CCCC[C@@H]2CNC(=O)C(=O)N2CC2CCCCC2)C(=O)C(=O)N1Cc1ccccc1	7%	-7%	-5	0%	x	-3%
Cc1cccc(-n2cnc3cc(C(=O)NCc4ccccc4Cl)ccc32)c1	x	u	x	x	x	16µM*
COc1ccc2c(c1OC)C(Cc1ccccc1)N1CCc3cc4c(cc3C1=C2)OCO4 (stereo unspecified)	x	3.8µM*	x	x	x	3µM*
O=S(=O)(Nc1ccc(Br)cc1)c1cccc2cccnc12	-1%	u	-14	16%	0%	-12%
N#C/C(=C(/O)CCl)c1nc(-c2ccccc2)cs1	-28%	15µM*	-57*	-30%	u	13µM*
